Most compounds without a hit are left out; they make up all but 19% or so of the library.
TDP1 cell CPT: DT40-hTDP1 cell growth loss with CPT. chicken DT40 Tdp1-/-;hTDP1 cells + 20 nM CPT, ATP luminescence, 48 h. Potency, µM (series often up to 46.2 µM), inactives show at the top dose activity change, negative = growth inhibition, most hits filed as inhibitors. 12% of 420,000 active; also: potency is read from the fitted curve at half-maximal effect; nearly all actives have a fitted effect of over 55% in size
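Chicken DT40 Tdp1-/- cells complemented with human TDP1, 400 cells/well, exposed to compounds plus 20 nM camptothecin for at least 48 h at 37 C; viability read as ATP content by CellTiter-Glo luminescence.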
IL-1B inflam inh: blocks inflammasome-driven IL-1 beta release; THP-1 LPS/ATP IL-1B secretion, AlphaLISA, 16 h; stronger effect = lower value; activity change, % at 57.5 µM; 4.7% of 360,000 active; in the data active = activity change below about -50%; inconclusive = mostly about -30% to -49%
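THP-1 cells pretreated 1 hr with compounds (up to 57.5 uM final), then stimulated with LPS (250 ng/mL final) plus ATP (1.25 mM final); secreted IL-1B measured by AlphaLISA after 16 hr, decreased signal indicating inhibition.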
HT1080 IDH1KD tx: kills HT-1080 cells with IDH1 knockdown | Potency, µM (highest dose often 46.1 µM), for the others: at the top dose activity, negative = toxicity, most hits filed as cytotoxic | HT-1080 IDH1 knockdown viability, ATP luminescence, 48 h | 2% of 360,000 active | AID 686971;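 also: potency is read from the fitted curve at half-maximal effect; 0% = DMSO wells and -100% = cell-free medium wells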
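% activity derives from luminescence (CellTiter-Glo), normalised to DMSO and no-cell wells. HT-1080-IDH1KD cells, 750/well, had 48 h compound exposure at 37 °C.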
DT40 TDP1 no CPT: qHTS for Inhibitors of human tyrosyl-DNA phosphodiesterase 1 (TDP1): qHTS in cells in absence of CPT | DT40 Tdp1-/- hTDP1 cells, no CPT, ATP luminescence, 48 h | 15% of 420,000 active | Potency, µM (highest dose often 46.2 µM), without a hit: at the highest dose activity change, negative = growth inhibition, actives largely listed as inhibitors; also: potency is read from the fitted curve at half-maximal effect; nearly all actives have a fitted effect of over 55% in size
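A cellular qHTS used chicken DT40 cells lacking endogenous Tdp1 but carrying stably transfected human TDP1. Compounds were applied without camptothecin, and cell growth kinetics were judged by ATP-dependent luminescence after ≥48 hr.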
HT1080NT lethal: kills 2HG-producing HT-1080-NT fibrosarcoma cells; 1.6% of 360,000 active; Potency, µM (top dose mostly 46.1 µM), inactives show at the top dose activity, negative = less viability, most hits filed as cytotoxic; HT-1080-NT fibrosarcoma viability, CellTiter-Glo ATP luminescence, 48 h;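 also: NT is the 2HG producing partner of a matched IDH1 knockdown line; potency is read from the fitted curve at half-maximal effect; 0% = DMSO-treated cells and -100% = media-only wells without cells; nearly all actives have a fitted effect of over 55% in size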
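Viability of the 2HG-overproducing fibrosarcoma line after 48 hours of compound exposure at 37 degrees C was determined by luminescence with CellTiter-Glo, and concentration-effect curves were then fitted and categorized.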
Starred values were filed as active, the others as inactive; [ ] = dose if it differs, or a comment. Unless noted, calls follow the shape of the dose curve; as a rule, active = well fitted curve in the direction sought with a large enough effect; inconclusive = small, poorly fitted or top-dose-only effect, or another doubt; inactive = no such curve, though single readings can be large; an effect the other way counts as inactive or inconclusive. Unless noted, % is scaled to controls: 0 for no effect and ±100 for the full control effect.

Cn1cc(C(=O)C(=O)N[C@H]2CN3CCC2CC3)c2ccccc21 was read as TDP1 cell CPT -10% and DT40 TDP1 no CPT inconclusive.
Screening Cc1oc(-c2ccc(Cl)cc2)nc1CN1CCC(C(=O)NCCCN2CCN(c3cccc(Cl)c3)CC2)CC1 returned TDP1 cell CPT 5.2µM* and DT40 TDP1 no CPT 2.6µM*.
For COC(=O)C1=C(c2ccc(OCc3ccccc3)cc2)C[C@@H]2CC[C@H]1N2C(=O)NCc1ccccc1C(F)(F)F the results were TDP1 cell CPT 16µM*, IL-1B inflam inh -3, HT1080 IDH1KD tx 1%, DT40 TDP1 no CPT 12µM* and HT1080NT lethal -4%.
CC1/C=C/C=C/CC/C=C/C=C/C=C/C=C/C(OC2OC(C)C(O)C(N)C2O)CC2O[C@](O)(CC(O)C(O)CCC(O)CC(O)CC(O)CC(=O)OC(C)C(C)C1O)CC(O)C2C(=O)O (some centres not stated) was read as TDP1 cell CPT -9% and DT40 TDP1 no CPT -9%.
CCOc1ccc(S(=O)(=O)N(CC(=O)NCc2ccccc2OC)c2ccccc2)cc1 was read as TDP1 cell CPT 15µM* and DT40 TDP1 no CPT 16µM*.
O=P(N1CC1)(N1CC1)N1CCc2ccccc21 was read as TDP1 cell CPT 7.3µM*, IL-1B inflam inh 30, HT1080 IDH1KD tx -7%, DT40 TDP1 no CPT 8.2µM* and HT1080NT lethal inconclusive.
For CCOc1ccc(CNCCc2ccc3c(c2)OCO3)cc1 the results were TDP1 cell CPT 1%, IL-1B inflam inh -19, HT1080 IDH1KD tx -20%, DT40 TDP1 no CPT inconclusive and HT1080NT lethal -27%.
Screening CCN(CC)C(=O)c1ccc(NC(=O)c2ccc(N3CCCC3=O)cc2)cc1 returned TDP1 cell CPT 9%, IL-1B inflam inh -14, HT1080 IDH1KD tx 10%, DT40 TDP1 no CPT -4% and HT1080NT lethal 2%.
`O=C(NC1CC1)C1CSC(c2cccnc2)=N1` (configuration not stated) gave TDP1 cell CPT -26%, IL-1B inflam inh -5, HT1080 IDH1KD tx 5%, DT40 TDP1 no CPT -5% and HT1080NT lethal 19%.
`C[N+]1=Cc2cc3c(cc2CC1)OCO3` gave TDP1 cell CPT 5% and DT40 TDP1 no CPT -10%.
For C=C1C(O)[C@@H]2O[C@]3(CC[C@H](/C=C/C(C)[C@@H]4CC(C)=CC5(O[C@H](C[C@@](C)(O)C(=O)O)CCC5O)O4)O3)CC[C@H]2O[C@@H]1C(O)CC(C)[C@H]1OC2(CCCCO2)CCC1C (some centres not stated) the results were TDP1 cell CPT 0.16µM*, IL-1B inflam inh inconclusive, HT1080 IDH1KD tx 0.0082µM*, DT40 TDP1 no CPT 0.15µM* and HT1080NT lethal inconclusive.
For N#Cc1cc2c(nc1SCC(=O)Nc1ccc(OC(F)(F)F)cc1)C1CCN2CC1 the results were TDP1 cell CPT inconclusive and DT40 TDP1 no CPT 18µM*.
For c1ccc(-c2[nH]c(-c3ccccc3)[n+](CC3CO3)c2-c2ccccc2)cc1 (configuration not stated) the results were TDP1 cell CPT 5.8µM*, IL-1B inflam inh -56*, HT1080 IDH1KD tx -23%, DT40 TDP1 no CPT 10µM* and HT1080NT lethal -25%.
`O=c1[nH]c2ccccc2n1C1CCN(C(c2cccc3ccccc23)c2nnnn2Cc2ccccc2)CC1` (configuration not stated) gave TDP1 cell CPT 12µM*, IL-1B inflam inh inconclusive, HT1080 IDH1KD tx inconclusive, DT40 TDP1 no CPT 8.2µM* and HT1080NT lethal inconclusive.
Screening COc1cccc(CN2CC=C(c3ccc(F)cc3)CC2)c1 returned TDP1 cell CPT -1%, IL-1B inflam inh -8, HT1080 IDH1KD tx -20%, DT40 TDP1 no CPT -9% and HT1080NT lethal -10%.
Screening O=S(=O)(NCc1ccncc1)c1ccc(F)c(F)c1 returned TDP1 cell CPT 10µM*, IL-1B inflam inh 2, HT1080 IDH1KD tx -17%, DT40 TDP1 no CPT 6.5µM* and HT1080NT lethal 2%.

Assay outcomes deposited in PubChem BioAssay by National Center for Advancing Translational Sciences (NCATS).
